VDR inhibitor: vitamin D3 receptor (human) inhibition | VDR-SRC2-3 peptide fluorescence polarization, 2 h | Potency, µM, hits mostly inhibitors | hit rate 0.93% among 400,000 | AID 504847
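FP read-out; VDR + SRC2-3 coactivator peptide; 23 nl compound by pintool; 2 h RT incubation; reagents held at 4 deg C, protected from light.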
Sfp inh: Sfp phosphopantetheinyl transferase inhibition. hit rate 3.5% among 310,000. Biochemical Sfp PPTase activity, qHTS. Potency, µM, most hits filed as inhibitors. Q9F4F7;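 note: the enzyme is Sfp with the accession as filed and its product quenches rhodamine fluorescence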
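After 15 min at room temperature with compound, 15 nM Sfp received 5 uM rhodamine-CoA plus 12.5 uM BHQ-2-ybbR (50 mM Hepes pH 7.6, 10 mM MgCl2). Rate came from the fluorescence difference over 30 min, ex 525/em 598 nm.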
PLK1 PBD inh: inhibitors of human PLK1 polo-box domain binding | Plk1 PBD binding of FITC phosphopeptide, fluorescence polarization | hit rate 2.8% among 360,000 | P53350 | Potency, µM, most hits filed as inhibitors; note: series mostly up to about 57 µM; nearly all actives have a fitted effect of over 65% in size
Target sequence (P53350 whole entry, looked up, the tested form may be a part): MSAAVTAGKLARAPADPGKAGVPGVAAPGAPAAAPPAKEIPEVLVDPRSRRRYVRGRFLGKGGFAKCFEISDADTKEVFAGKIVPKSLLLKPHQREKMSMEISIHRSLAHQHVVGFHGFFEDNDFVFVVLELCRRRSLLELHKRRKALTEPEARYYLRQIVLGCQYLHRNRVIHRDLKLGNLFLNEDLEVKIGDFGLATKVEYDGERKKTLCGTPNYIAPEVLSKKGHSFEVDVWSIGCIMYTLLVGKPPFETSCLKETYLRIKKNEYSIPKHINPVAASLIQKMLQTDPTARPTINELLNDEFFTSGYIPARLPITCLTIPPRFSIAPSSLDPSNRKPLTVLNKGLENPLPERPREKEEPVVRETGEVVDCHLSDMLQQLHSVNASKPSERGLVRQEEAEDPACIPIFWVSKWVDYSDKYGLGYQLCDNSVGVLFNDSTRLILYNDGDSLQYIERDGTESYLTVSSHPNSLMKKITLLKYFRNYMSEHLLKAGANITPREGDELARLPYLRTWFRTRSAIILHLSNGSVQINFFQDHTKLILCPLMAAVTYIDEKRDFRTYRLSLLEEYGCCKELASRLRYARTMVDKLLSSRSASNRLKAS
Mm-Cpn inhibitor: M. maripaludis TRiC chaperonin inhibition. purified Mm-Cpn ATPase, ADP Transcreener TR-FRET. Potency, µM (series often up to 76.9 µM), actives largely listed as inhibitors. hit rate 0.031% among 330,000. AID 504842; note: nearly all actives have a fitted effect of over 80% in size
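ATPase read-out: TR-FRET ADP immunoassay (anti-ADP Eu cryptate vs ADP-d2), ex 320 nm, em 590/665 nm; signal drops as ADP forms. Enzyme 25 nM, ATP 10 uM, 30 min at 37°C after 10 min compound preincubation.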
G9a block: blocks human histone lysine methyltransferase G9a. Q96KQ7. G9a H3K9 monomethylation, AlphaScreen, 2 h. Potency, µM (doses to about 102 µM), hits mostly inhibitors. hit rate 8.8% among 350,000. AID 504332; note: nearly all actives have a fitted effect of over 75% in size
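Methyltransferase reactions run at room temperature for 2 h (20 nM enzyme, 500 nM biotin-H3K9 peptide, 20 uM SAM) after a 15 min compound preincubation; product detected by AlphaScreen beads and anti-H3K9me1 antibody.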
CCT chaperon mod: cytosolic chaperonin activity modulation | purified chaperonin ATPase assay, HTRF ADP detection, 30 min | activity change, % (no concentration beside the values), hits read low | hit rate 0.3% among 360,000; in the data active = activity change below about -30%
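Enzyme 40 or 20 nM (batch-dependent) in Tris pH 7.4/KCl/MgCl2/DTT; cpd 76 uM single point; ATP 10 uM; 30 min 37 °C; Transcreener ADP HTRF detection, 30 min RT; ratio 665/615.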
TbPYK confirm: Trypanosoma brucei pyruvate kinase inhibition, cherry-pick confirmation; shares compounds with PLK1 PBD inh; hit rate 67% among 890; Potency, µM (highest dose often 76.9 µM), actives largely listed as inhibitors; recombinant TbPYK, Kinase-Glo ATP luminescence; note: nearly all actives have a fitted effect of over 70% in size
TbPYK orthogonal: inhibits T. brucei pyruvate kinase in orthogonal ADP-Glo assay. shares compounds with PLK1 PBD inh. recombinant TbPYK, ADP-Glo luminescence, 60 min. Potency, µM (highest dose often 76.9 µM), usual class: inhibitors. hit rate 62% among 890. AID 720584; note: nearly all actives have a fitted effect of over 75% in size
Each line names hits and unclear results; the compound was inactive in the other large screens (follow-up assays come after a bar, where shown). A selection: hits, their analogues and other compounds. The true share with any hit is near 10%. Unless noted, calls come from the whole dose curve; as a rule, active = well fitted curve in the direction sought with a large enough effect; inconclusive = small, poorly fitted or top-dose-only effect, or another doubt; inactive = no such curve, though single readings can be large; an effect the other way counts as inactive or inconclusive.

CCOC(=O)C(C)(C)N(Cc1ccccc1C)S(=O)(=O)c1ccc(Cl)c([N+](=O)[O-])c1	none | TbPYK confirm inactive | TbPYK orthogonal inactive
COc1ccc(C[C@H]2CN3C(=NC[C@@H]3C(C)C)N2C[C@H](C)NC(=O)c2ccc(C)c(Br)c2)cc1	VDR inhibitor inconclusive, PLK1 PBD inh inconclusive, G9a block inconclusive (no result: Mm-Cpn inhibitor)
CCOC(=O)c1ccccc1NC(=O)N1CCC(CN2CCCCC2)CC1	none (no result: Sfp inh, PLK1 PBD inh, Mm-Cpn inhibitor, CCT chaperon mod)
Cc1ccc(-n2c(SCC(=O)Nc3ccc4c(c3)OCO4)nnc2-c2cccs2)cc1	G9a block inconclusive | TbPYK confirm 1.8µM | TbPYK orthogonal 4.5µM
O=C(Nc1ccccc1)c1nnsc1S(=O)c1ccc(Cl)cc1 (stereo not given)	VDR inhibitor inconclusive, Sfp inh 7.94µM, PLK1 PBD inh 0.474µM, G9a block inconclusive | TbPYK confirm 15.8µM | TbPYK orthogonal 14.1µM
CCCCCC(=O)NC(NC(=S)N1CCOCC1)C(Cl)(Cl)Cl (stereo not given)	none
O=C1C=CC(=O)C(C2=C3C(=O)N(CCc4ccccc4)CC(=O)N3CCC2)=C1	VDR inhibitor 32µM, Sfp inh 1µM, PLK1 PBD inh inconclusive, G9a block 1.3µM | TbPYK confirm 0.56µM | TbPYK orthogonal 0.89µM
CCc1nn2c(=O)cc(COc3ccc(/C=C(\C#N)C(=O)Nc4ccc(C)cc4)cc3)nc2s1	none (no result: Sfp inh, PLK1 PBD inh, Mm-Cpn inhibitor, CCT chaperon mod)
CC(=O)OC[C@@]1(O)C[C@@]23CC[C@@H]4c5ccoc5CC[C@@]4(C)[C@@H]2CCC1C3	VDR inhibitor inconclusive (no result: PLK1 PBD inh, Mm-Cpn inhibitor, G9a block, CCT chaperon mod)
COC(=O)c1ccccc1NC(=O)CN(c1ccc(Cl)cc1)S(=O)(=O)c1ccc(OC)cc1	G9a block inconclusive (no result: Sfp inh, PLK1 PBD inh, Mm-Cpn inhibitor, CCT chaperon mod)
CCOc1ccc(CNC(=O)c2cnc3sc(N4CCC(C)CC4)nn3c2=O)cc1OC	none (no result: Sfp inh, PLK1 PBD inh, Mm-Cpn inhibitor, CCT chaperon mod)
Cn1c(SCC(=O)NC2CCCCC2)nnc1-c1cccc(N)c1	G9a block 1.6µM | TbPYK confirm inconclusive | TbPYK orthogonal inconclusive
O=C(NCC1CCCO1)C1CCN(CC2CCCCC2)CC1 (stereo not given)	G9a block inconclusive
CC(=O)N1CCc2c(sc3nc(SCC(C)C)n(-c4ccc(C)c(Cl)c4)c(=O)c23)C1	G9a block inconclusive (no result: Sfp inh, PLK1 PBD inh, Mm-Cpn inhibitor, CCT chaperon mod)
O=C(O)C1CCc2sc3[nH]c(=S)n(-c4ccccc4)c(=O)c3c21 (stereo not given)	Sfp inh 25µM, PLK1 PBD inh inconclusive, G9a block 2.5µM | TbPYK confirm 2µM | TbPYK orthogonal 3.2µM
O=C(CN1CCN(c2ccc(O)cc2)CC1)Nc1ccccc1C(=O)NCCc1ccccc1	G9a block inconclusive (no result: Sfp inh) | TbPYK confirm 2.5µM | TbPYK orthogonal 5µM
N#CC1=C2SCN(Cc3ccccc3)CN2C(=O)CC1c1ccc2c(c1)OCO2 (stereo not given)	VDR inhibitor 50.1µM, Sfp inh 1.78µM, PLK1 PBD inh 18.9µM, G9a block inconclusive | TbPYK confirm inconclusive | TbPYK orthogonal inconclusive
O=c1c2sccc2[nH]c(=S)n1Cc1ccccc1	G9a block 10µM | TbPYK confirm 14µM | TbPYK orthogonal 7.1µM
O=C(Nc1ccc(Cl)cc1)C(Cl)C(=O)c1ccccc1 (stereo not given)	VDR inhibitor 18µM, Sfp inh 28µM, PLK1 PBD inh 0.6µM, G9a block 11µM | TbPYK confirm 7.9µM | TbPYK orthogonal 14µM
CC(C)NC(=O)C1CCN(C(=O)N2CCOc3ccc(Cl)cc32)CC1	none (no result: Sfp inh, PLK1 PBD inh, Mm-Cpn inhibitor, CCT chaperon mod)
CN1CCN(c2cc(-c3ccc(N(C)C)cc3)ncn2)CC1	none (no result: PLK1 PBD inh, Mm-Cpn inhibitor, G9a block, CCT chaperon mod)
Cc1ccc(-n2c(N)c(C(=O)N3CCN(C)CC3)sc2=S)cc1	VDR inhibitor 25µM, PLK1 PBD inh 3µM, G9a block 2µM | TbPYK confirm 0.63µM | TbPYK orthogonal 4.5µM
C=CCOc1ccc(/C=C2/C(=O)ON=C2C)cc1OC	Sfp inh 44.7µM, PLK1 PBD inh 2.38µM, G9a block 50.1µM | TbPYK confirm 12.6µM | TbPYK orthogonal inconclusive
C=C(C)CSC1=C(C#N)C(c2ccccc2Cl)CC(=O)N1 (stereo not given)	VDR inhibitor inconclusive, Sfp inh 45µM, PLK1 PBD inh 13µM, G9a block 45µM | TbPYK confirm 5µM | TbPYK orthogonal 8.9µM
CC(C)c1ccc(C2CC(=O)N3CN(Cc4ccco4)CSC3=C2C#N)cc1 (stereo not given)	VDR inhibitor 39.8µM, Sfp inh 2.24µM, PLK1 PBD inh 26.7µM, G9a block 2.82µM | TbPYK confirm 0.141µM | TbPYK orthogonal 0.447µM
COc1ccc(OC)c(C(=O)CSc2ncc3c(n2)-c2ccccc2N(Cc2ccccc2C)S3(=O)=O)c1	none (no result: Sfp inh, PLK1 PBD inh, Mm-Cpn inhibitor, CCT chaperon mod)
